# The list is not random: actives were taken first. Their share in the collection is about 3.8%.
# GLS inh – blocks human kidney-isoform glutaminase activity. O94925. GLS enzymatic activity, qHTS titration. Potency, µM (doses to about 45.5 µM), for inactives: top-dose activity change, negative = inhibition, hits mostly inhibitors. 410,000 tested, 0.21% active. AID 624170
# Target sequence (O94925 whole entry, looked up, canonical isoform): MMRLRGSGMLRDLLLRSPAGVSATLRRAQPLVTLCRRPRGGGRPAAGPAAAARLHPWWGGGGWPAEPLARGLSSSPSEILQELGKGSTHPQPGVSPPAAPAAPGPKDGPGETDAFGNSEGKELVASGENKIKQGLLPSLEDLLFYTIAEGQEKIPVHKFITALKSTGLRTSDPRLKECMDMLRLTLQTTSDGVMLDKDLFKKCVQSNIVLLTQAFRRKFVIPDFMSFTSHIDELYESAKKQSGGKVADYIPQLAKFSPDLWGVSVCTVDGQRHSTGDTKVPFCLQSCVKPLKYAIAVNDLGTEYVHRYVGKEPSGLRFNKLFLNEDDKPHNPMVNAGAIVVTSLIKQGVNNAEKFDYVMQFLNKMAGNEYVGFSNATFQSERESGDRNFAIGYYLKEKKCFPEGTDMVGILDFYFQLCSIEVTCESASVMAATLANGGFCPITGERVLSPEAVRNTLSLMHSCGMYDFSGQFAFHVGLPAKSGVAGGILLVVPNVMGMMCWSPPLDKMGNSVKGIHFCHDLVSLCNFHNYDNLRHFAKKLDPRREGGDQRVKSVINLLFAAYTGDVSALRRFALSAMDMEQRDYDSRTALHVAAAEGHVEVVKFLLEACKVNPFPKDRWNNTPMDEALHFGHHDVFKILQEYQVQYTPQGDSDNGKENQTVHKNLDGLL
#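 Coupled fluorescence readout: glutamate oxidase/HRP/Amplex Red detect glutamate formed by hKGA from L-glutamine (1 mM solution added). Buffer 45 mM KH2PO4 pH 8.2, 0.02% Tween-20; reads at t0 and 30 min RT.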
# Sfp inh – inhibitors of Bacillus subtilis Sfp phosphopantetheinyl transferase | 310,000 tested, 3.5% active | Q9F4F7 | Potency, µM, without a hit: largest response in the series, negative = inhibition, hits mostly inhibitors | Biochemical Sfp PPTase activity, qHTS;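 also: the enzyme is Sfp with the accession as filed and its product quenches rhodamine fluorescence; 0% = enzyme reaction without inhibitor and -100% = no enzyme wells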
#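 Compounds were incubated with enzyme (final 15 nM) for 15 min at room temperature before substrate addition started the reaction. Fluorescence at 525 nm excitation, 598 nm emission was recorded immediately and after 30 minutes.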
# GCN5L2 inh – GCN5L2 (KAT2A) acetyltransferase inhibition; Q92830; GCN5L2 HAT assay, ThioGlo1 CoA-SH fluorescence; Potency, µM (doses to about 58.9 µM), without a hit: top-dose activity change, negative = inhibition, actives largely listed as inhibitors; 390,000 tested, 0.21% active
#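 ThioGlo1-coupled HAT assay: 20nM GCN5L2, 70uM acetyl-CoA, 75uM H3(1-25) peptide, pH 7.5. Fluorescence read at 340/540nm at start and after 20 min at room temperature.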
# VDR inhibitor – inhibitors of human vitamin D receptor | VDR-SRC2-3 peptide fluorescence polarization, 2 h | Potency, µM, without a hit: max response, negative = inhibition, most hits filed as inhibitors | 400,000 tested, 0.93% active
#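 FP read-out; VDR + SRC2-3 coactivator peptide; 23 nl compound by pintool; 2 h RT incubation; reagents held at 4 deg C, protected from light.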
# TrxR1 substrate – is turned over as a substrate by rat TrxR1 | O89049 | purified TrxR1 substrate turnover, NADPH consumption readout | Potency, µM (highest dose often 114 µM), for inactives: top-dose activity change, negative = substrate turnover | 390,000 tested, 0.01% active | AID 588456; also: nearly all actives have a fitted effect of over 50% in size
#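 Rat TrxR1, dispensed at 90 nM, was prereduced with 400 uM NADPH (final) for 5 min at ~22 deg C, then incubated with compound 15 min before 400 uM selenite. A first-read NADPH fluorescence drop versus no-compound background flagged substrates.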
# rTrxR1 inhibitor – blocks rat thioredoxin reductase 1; Potency, µM (top dose mostly 114 µM), inactives show top-dose activity change, negative = inhibition, hits mostly inhibitors; recombinant rTrxR1, NADPH fluorescence consumption, selenite substrate; O89049; 390,000 tested, 1% active; also: nearly all actives have a fitted effect of over 65% in size
#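 Rat TrxR1 (90 nM in the dispensed reagent) was pre-reduced with 400 uM NADPH for 5 min at room temperature, then incubated with compound for 15 min. After 400 uM selenite was added, NADPH fluorescence (Ex 340/Em 450 nm) was followed for 8 min.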
# Active calls of the source: *; ? = inconclusive; · = no result given; [ ] = dose if it differs, or a comment. Calls follow the shape of the dose curve; as a rule, active = well fitted curve in the direction sought with a large enough effect; inconclusive = small, poorly fitted or top-dose-only effect, or another doubt; inactive = no such curve, though single readings can be large; an effect the other way counts as inactive or inconclusive. Unless noted, % is scaled to controls: 0 for no effect and ±100 for the full control effect; potency is read from the fitted curve at half-maximal effect.
SMILES,GLS inh,Sfp inh,GCN5L2 inh,VDR inhibitor,TrxR1 substrate,rTrxR1 inhibitor
COc1ccccc1-c1ccc(SCc2cccc(C)c2)nn1,3.7%,-15.6%,-12.0%,-3.5%,6.4%[57.1 µM],8.3%[57.1 µM]
Cc1ccnc(NS(=O)(=O)c2ccccc2)n1,18.0%,8.1%,-11.7%,-10.7%,9.1%,20.4%
O=C(NC(=S)Nc1ccc(S(=O)(=O)N2CCCC2)cc1)c1cccs1,11.3%,?,-13.2%,-29.0%,-7.4%,20µM*
COc1ccccc1C(=O)Nc1ccc(C2=NNC(=O)CC2C)cc1 (configuration not stated),1.8%,9.6%,2.8%,-0.1%,-9.6%,-5.3%
OCCN(Cc1ccccc1)CC(O)COc1ccc(-c2ccccc2)cc1 (configuration not stated),13.2%,50.1µM*,-19.9%,4.2%,0.1%,12.7%
Cc1cccc2c1N(CCOc1ccccc1Cl)C(=O)C2=O,0.3%,0.2%,-1.4%,?,-6.4%,-12.3%
Cc1ccc(S(=O)(=O)C/N=C(/NC(=S)N(c2ccccc2)c2ccccc2)c2ccccc2)cc1,77.7%,31.6µM*,-17.8%,-40.8%,-6.5%,?
COc1ccccc1NS(=O)(=O)c1cccc(C(=O)OCc2nc3ccccc3s2)c1,-9.4%,5.8%,-10.8%,-7.1%,1.6%,18.4%
Cn1c(NC(=O)CCC2CCCCC2)cc(=O)n(C)c1=O,1.2%,-8.4%,-5.5%,2.1%,3.5%,21.6%
CCOc1ccc(Cc2n[nH]c(=S)n2N)cc1,9.2%,56.2µM*,10.1%,-8.9%,10.5%[57.1 µM],-5.2%[57.1 µM]
Fc1ccc(-n2c(=S)[nH]c3cccnc32)cc1,-17.2%,28.2µM*,-16.7%,-15.5%,-13.9%,-19.3%[57.1 µM]
O=C(O)C1(P(=O)(c2ccc(Cl)cc2)c2ccc(Cl)cc2)CC1,3.9%,9.6%,2.1%,-4.8%,8.5%,22.4%
CCn1c(C)nnc1SCC(=O)Nc1ccc(OC)cc1,1.6%,·,·,·,·,·
COc1ccccc1CNC(=O)COC(=O)c1cc(-c2ccco2)nc2ccccc12,?,?,-28.8%,7.9%,25.5%,?
O=C(O)/C(=C\c1ccc(-c2ccc(F)cc2)o1)c1ccccc1,5.8%,8.91µM*,-9.3%,-3.2%,-2.1%[57.1 µM],?
CC(=O)NC(CC(=O)OCC(=O)NCCc1ccccc1)c1ccccc1 (configuration not stated),-6.5%,·,-6.3%,-2.2%,-6.6%[57.1 µM],0.3%
COc1ccc(NC(=S)c2ccc3ccccc3n2)cc1,-5.6%,22.4µM*,-14.3%,?,2.3%,-1.4%
COc1ccccc1N(CC(=O)NCc1ccco1)S(=O)(=O)c1ccc(C)cc1,30.3%,56.2µM*,-25.1%,-13.3%,-7.9%[0.0914 µM],31.6µM*
CC(C)(C)c1ccc(C(=O)NC(=S)Nc2sc3c(c2C#N)CCC3)cc1,21.0%,?,?,-22.4%,7.8%[57.1 µM],-0.8%[57.1 µM]
O=c1c2sccc2[nH]c(=S)n1-c1ccccc1,-0.5%,79.4µM*,-18.6%,-2.2%,-0.1%,-16.8%
O=S(=O)(c1ccc2nc(N3CCN(c4ccccc4F)CC3)ccc2c1)N1CCCCC1,-4.8%,-5.0%,-18.7%,1.3%,106.7%,416.5%
O=C(Nc1ccc(OC(F)F)cc1)c1nc(SCc2ccccc2F)ncc1Cl,·,·,·,·,-4.0%,-3.4%
CCOc1cccc2sc(N(CCCN(C)C)C(=O)c3ccc(S(=O)(=O)N(C)Cc4ccccc4)cc3)nc12,0.0%,56.2µM*,-0.2%,10.0%,-1.9%,-1.3%
O=C(N/N=C1\NC(=O)C(CO)(CO)S1)c1ccccc1,-6.0%,-28.7%,-8.4%,-11.0%,8.4%[57.1 µM],14.4%[57.1 µM]
COCCN1C(=O)N[C@@H](c2ccc(Br)cc2)C(C(C)=O)=C1C,·,0.1%,0.2%,3.7%,·,·
SMILES,GLS inh,Sfp inh,GCN5L2 inh,VDR inhibitor,TrxR1 substrate,rTrxR1 inhibitor
CC(N)(C(=O)O)c1ccc(C(=O)O)cc1 (configuration not stated),·,56.2µM*,5.3%,2.3%,5.1%[57.1 µM],7.6%[57.1 µM]
N#CC1=C(N)SC(N)=C(C#N)C1c1ccnc2ccccc12,23.1%,15.8µM*,-2.9%,-18.0%,1.9%,31.6µM*
O=C(C1CCCCC1)N1CCC2CC1c1cc(N3CCCCC3)ccc12 (configuration not stated),0.3%,·,·,·,·,·
Cc1c(N2C(=O)/C(=C\C3CC=CCC3)SC2=S)c(=O)n(-c2ccccc2)n1C (configuration not stated),1.4%,50.1µM*,-10.5%,50.1µM*,-4.8%,-62.4%
O=C(c1ccc(-c2ccc([N+](=O)[O-])cc2Cl)o1)N1CCOCC1,-7.1%,39.8µM*,-2.6%,0.3%,2.8%,13.4%
CC1(C)CC(Nc2ccc(Nc3ccccc3)cc2)CC(C)(C)N1,5.0%,20µM*,-6.1%,?,11.4%[57.1 µM],?
Cc1sc2ccccc2[n+]1CCCCI,·,·,·,·,-0.8%,31.0%
O=C(/C=C/c1cccc(OCc2ccccc2)c1)c1cccnc1,-1.6%,50.1µM*,-24.4%,39.8µM*,0.0%,?
CCCCOc1ccc(S(=O)(=O)NCc2csc(C)n2)cc1,0.3%,6.9%,-12.6%,3.5%,2.3%,5.0%
Cc1ccc(/C=C2\SC(=S)N(/N=C/c3cc([N+](=O)[O-])ccc3O)C2=O)o1,16.6%,25.1µM*,?,?,-14.3%,22.4µM*
CC(C)(C)c1ccc(C(=O)N/C(=C\c2ccco2)C(=O)Nc2ccccc2C(=O)O)cc1,0.0%,50.1µM*,?,-17.3%,-7.1%,?
O=C(COC(=O)/C=C/c1ccco1)Nc1ncc(C(F)(F)F)cc1Cl,-2.3%,39.8µM*,6.6%,-6.0%,-15.9%[57.1 µM],?
COc1ccc(OC)c(/C=C2\SC(=S)N(C(C(=O)O)c3ccccc3)C2=O)c1 (configuration not stated),4.6%,56.2µM*,-28.5%,?,-2.3%,9.8%
COC(=O)COc1ccc(C2NC(=O)NC(c3ccccc3)=C2C(C)=O)cc1OC (configuration not stated),0.1%,8.2%,0.4%,7.1%,-9.2%,-11.5%
CN(C)/N=C/c1ccc(Sc2ccc([N+](=O)[O-])cc2[N+](=O)[O-])o1,-4.5%,-7.7%,-10.3%,-22.7%,-5.0%,50.1µM*
O=C(OCc1cccc([N+](=O)[O-])c1)c1cnccn1,4.6%,23.0%,-18.3%,-10.3%,-0.9%,7.3%
CNC(=S)N/N=C(\C)c1ccc(N2CCOCC2)cc1,26.5%,50.1µM*,-3.2%,7.7%,-9.8%,?
CCOc1cccc(C(=O)N(Cc2ccc(N(C)C)cc2)CC2CCCO2)c1 (configuration not stated),43.6%,·,-2.7%,10.9%,-8.3%,-3.7%
Cn1cnc([N+](=O)[O-])c1S(=O)(=O)c1ccc(Cl)cc1,-13.2%,-23.0%,-1.8%,50.1µM*,4.6%[57.1 µM],0.316µM*
Cc1ccc(N2C(=O)CS(=O)C(c3ccccc3)C2=O)cc1C (configuration not stated),?,3.16µM*,19.7%,?,-13.9%[57.1 µM],?
